ELG1 repair inh: blocks ELG1-dependent DNA repair in HEK293T cells; HEK293T ELG1-luciferase reporter, luminescence, 16 h; DNA damage induced by 5-fluorouridine; Potency, µM (highest dose often 46.1 µM), for the others: at the highest dose activity change, negative = inhibition, hits mostly inhibitors; actives 2.3% (n = 330,000); note: % is set by controls: 0 for no effect and ±100 for the full control effect; nearly all actives have a fitted effect of over 55% in size
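DMSO vehicle served as the neutral condition. Each well held 2,000 cells given 5-fluorouridine plus compound; after 16 hr at 37 °C/5% CO2, ONE-Glo was added and luciferase measured 30 min later.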
Tb PGK inh: blocks T. brucei phosphoglycerate kinase. AID 602233. actives 0.043% (n = 380,000). Potency, µM (doses to about 57.5 µM), without a hit: at the highest dose activity change, negative = inhibition, actives largely listed as inhibitors. PGK/GAPDH coupled, Kinase-Glo luminescence, 60 min. P07378; note: % is set by controls: 0 for no effect and ±100 for the full control effect; nearly all actives have a fitted effect of over 60% in size
Target sequence (P07378 whole entry, looked up): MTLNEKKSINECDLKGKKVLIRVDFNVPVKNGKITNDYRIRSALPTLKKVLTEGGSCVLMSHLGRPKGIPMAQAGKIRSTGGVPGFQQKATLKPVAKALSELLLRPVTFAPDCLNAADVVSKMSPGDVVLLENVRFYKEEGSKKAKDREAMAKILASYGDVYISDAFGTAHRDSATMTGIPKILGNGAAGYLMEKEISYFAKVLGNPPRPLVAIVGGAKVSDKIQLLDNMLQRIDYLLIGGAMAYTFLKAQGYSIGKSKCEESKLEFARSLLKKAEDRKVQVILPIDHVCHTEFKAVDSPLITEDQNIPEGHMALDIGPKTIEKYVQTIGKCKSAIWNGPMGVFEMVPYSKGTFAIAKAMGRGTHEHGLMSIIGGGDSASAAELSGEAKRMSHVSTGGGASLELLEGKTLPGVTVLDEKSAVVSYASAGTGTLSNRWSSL
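Recombinant glycosomal PGK reaction used 1,3-bisphosphoglycerate generated in-well by GAPDH (100nM final) in 100mM TEA pH 7.6, 5mM MgCl2, 0.01% Tween-20. After 60 minutes at room temperature, ATP was read by Kinase-Glo Plus luminescence end-point.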
Rango dissoc inh: prevents RanGTP from dissociating the Rango-importin beta complex | Biochemical FRET Rango-importin beta, RanGTP-induced dissociation | Potency, µM (highest dose often 46.1 µM), without a hit: at the highest dose activity change, negative = inhibition | O95149+P62826 | actives 0.071% (n = 340,000); calls by dose curve; note: % of control where 0% means no effect; nearly all actives have a fitted effect of over 45% in size
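FRET read at 45 min, room temperature: inhibitors block the CFP/YFP signal rise when RanGTP (0.6 uM Ran, 2 mM GTP, 0.2 uM RCC1) frees Rango (0.1 uM) from importin beta (0.25 uM). Pre-read after 5 min compound exposure flags interference.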
Rango complex inh: inhibitors of Rango-importin beta complex formation; Q14974; Rango CFP/YFP FRET sensor + importin beta, 45 min; Potency, µM (doses to about 92.2 µM), without a hit: top-dose inhibition of complex formation; actives 0.031% (n = 340,000); AID 540263; calls by dose curve;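 note: 0% = DMSO wells and 100% = buffer wells lacking importin beta; nearly all actives have a fitted effect of over 15% in size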
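FRET biosensor Rango (snurportin 1 IBB between N-terminal EYFP and C-terminal Cerulean), 50 nM in PBS/1 mM DTT/0.02% Tween-20/0.1% BSA, preincubated 5 min RT with compound; 0.125 microM importin beta added, 45 min RT, CFP/YFP FRET ratio read.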
Tb PFK block: inhibitors of T. brucei phosphofructokinase; Potency, µM (series often up to 57.5 µM), for the others: top-dose activity, negative = inhibition, hits mostly inhibitors; AID 485367; O15648; actives 0.17% (n = 330,000); T. brucei PFK, ADP-Glo luminescence;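 note: 0% = uninhibited 1x PFK enzyme wells and -100% = no-enzyme wells; nearly all actives have a fitted effect of over 60% in size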
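Luminescent ADP detection (ADP-Glo, two-step: ATP depletion then ADP-to-ATP conversion for luciferase) reported PFK activity after 45 min room-temperature reaction of 1.25 nM enzyme with 0.5 mM F6P and 0.1 mM ATP at pH 8.0.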
PKM2 activator: increases activity of human pyruvate kinase M2; purified PKM2, Kinase-Glo ATP luminescence, activation; response scale: 0% is enzyme alone, no compound; P14618; actives 0.34% (n = 260,000); Potency, µM (doses to about 57.5 µM), for the others: at the top dose activation, hits mostly activators; AID 1631; note: % is set by controls: 0 for no effect and ±100 for the full control effect; nearly all actives have a fitted effect of over 55% in size
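ATP formation by purified human PK-M2, quantified via coupled luciferase luminescence after 1 h at room temperature with 0.1 mM ADP and 0.5 mM PEP final.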
The depositor's hits bear a star; [ ] = another dose, or the depositor's remark. Sampled rows, rich in hits. Any-hit rate of the full collection: about 2.4%. Unless noted, calls come from the whole dose curve; as a rule, active = well fitted curve in the direction sought with a large enough effect; inconclusive = small, poorly fitted or top-dose-only effect, or another doubt; inactive = no such curve, though single readings can be large; an effect the other way counts as inactive or inconclusive. Potency is the fitted concentration of half-maximal effect.

What do the screens show for `O=C1CCC(C(=O)N2CCN(c3cnccn3)CC2)CN1CCc1ccccc1` (stereo not given)?
Tb PGK inh: inactive

How did Cc1sc2ncn3cnnc3c2c1C do in these assays?
ELG1 repair inh: inconclusive; Tb PGK inh: -4%; Rango dissoc inh: 1%; Rango complex inh: 11%; Tb PFK block: 0%; PKM2 activator: 10%

How did COc1ccc(NC(=O)Cn2c(=O)n(Cc3ccccc3)c(=O)c3sc4ccccc4c32)cc1 do in these assays?
Tb PGK inh: -1%

What do the screens show for `Cc1ccc(-c2nn3c(C)nnc3s2)cc1NC(=O)c1ccc(-c2cccc(Cl)c2)o1`?
ELG1 repair inh: 18µM*; Tb PGK inh: -3%; Rango dissoc inh: 10%; Rango complex inh: 4%; Tb PFK block: -1%; PKM2 activator: -2%

How did CCOC(=O)N1CCC(N2Cc3cccc(C(=O)Nc4cccc(F)c4)c3C2=O)CC1 do in these assays?
ELG1 repair inh: inconclusive; Tb PGK inh: -8%; Rango dissoc inh: -12%; Rango complex inh: 3%; Tb PFK block: -1%; PKM2 activator: -8%

How did CCOC(=O)C1C(C(=O)OC)=C(c2ccc(OC)cc2)c2ccccc2N1S(=O)(=O)C(F)(F)F (stereo not given) do in these assays?
ELG1 repair inh: 12µM*; Tb PGK inh: inactive; Rango dissoc inh: 18%; Rango complex inh: -1%; Tb PFK block: -3%

Results for Cc1[nH]n(-c2ccccc2)c(=O)c1N=Nc1cccc(Cl)c1 ?
ELG1 repair inh: inconclusive; Tb PGK inh: -1%; Rango dissoc inh: -2%; Rango complex inh: -1%; Tb PFK block: 0%; PKM2 activator: 0%

Results for CC(=O)c1sc2ccccc2c1OC(=O)c1ccco1 ?
ELG1 repair inh: -13%; Tb PGK inh: -3%; Rango dissoc inh: 26µM*; Rango complex inh: inconclusive; Tb PFK block: -7%; PKM2 activator: 19%

How did O=C(CN(Cc1ccco1)Cc1ccco1)Nc1cc(S(=O)(=O)N2CCCCC2)ccc1Cl do in these assays?
ELG1 repair inh: 26µM*; Tb PGK inh: -12%; Rango dissoc inh: -3%; Rango complex inh: 0%; Tb PFK block: -14%

What do the screens show for `COc1ccc(C(CNc2ccc(S(=O)(=O)N3CCN(C)CC3)cc2[N+](=O)[O-])N(C)C)cc1` (stereo not given)?
ELG1 repair inh: -3%; Tb PGK inh: 8%; Rango dissoc inh: -10%; Rango complex inh: 1%; Tb PFK block: 0%

What do the screens show for `CCOc1cc(/C=C2\CN(C)C/C(=C\c3ccc(O)c(OCC)c3)C2=O)ccc1O`?
ELG1 repair inh: 23µM*; Tb PGK inh: 3%; Rango dissoc inh: -1%; Rango complex inh: inconclusive; Tb PFK block: -1%

What do the screens show for `CC1=C(C(=O)OCc2ccccc2)C(c2cccc([N+](=O)[O-])c2)NC(=O)N1` (stereo not given)?
ELG1 repair inh: -23%; Tb PGK inh: -8%; Rango dissoc inh: -5%; Rango complex inh: -2%; Tb PFK block: -2%; PKM2 activator: 2%

What do the screens show for `CCOc1ccc(CC(=O)NCC(c2cccs2)S(=O)(=O)c2ccc(F)c(C)c2)cc1` (stereo not given)?
Tb PGK inh: 11%

Results for Cc1cc(C)cc(OC(=O)COc2ccccc2C)c1 ?
ELG1 repair inh: -3%; Tb PGK inh: -8%; Rango dissoc inh: 0%; Rango complex inh: 0%; Tb PFK block: -2%

From PubChem
